Test results published in PubChem BioAssay (Tox21).
Where “and” joins values, the source holds several entries; their conditions need not be identical. Equal entries are not always repeated. Inconclusive results are not listed. Where a call stands in place of a potency, no number is given. More than one record can exist for a structure, and the calls need not agree. Calls of active or inactive are those of the source. Unless noted, the call rests on the fitted dose curve; in most records, active means well fitted curve in the direction sought with a large enough effect in the repeat runs; inconclusive means weak or mixed curves; inactive means no such curve, though single readings can be large; an effect the other way counts as inactive or inconclusive.

Key:
[1] = qHTS assay to identify small molecule antagonists of the androgen receptor (AR) signaling pathway using the MDA cell line in the presence of 0.5 nM R1881 - cell viability counter screen (AID 1259242); further: nearly all actives have a fitted effect of over 45% in size; further: potency means the concentration at half of the fitted maximal effect
Procedure, shortened: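 Live-cell protease fluorescence, CellTiter-Fluor, 30 min at 37C. Cells: MDA-kb2, 3,000/well, preincubated 5 hr. Compounds plus 0.5 nM R1881 final, 16 hr, 37C, 0% CO2.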

[2] = target: Estrogen receptor (Homo sapiens) (UniProt P03372); assay: qHTS assay to identify small molecule antagonists of the estrogen receptor alpha (ER-alpha) signaling pathway using the BG1 cell line in the presence of 0.1 nM 17-beta-estradiol (AID 1259244); further: nearly all actives have a fitted effect of over 50% in size; further: potency means the concentration at half of the fitted maximal effect
Sequence of Estrogen receptor (Homo sapiens) (P03372 whole entry, looked up): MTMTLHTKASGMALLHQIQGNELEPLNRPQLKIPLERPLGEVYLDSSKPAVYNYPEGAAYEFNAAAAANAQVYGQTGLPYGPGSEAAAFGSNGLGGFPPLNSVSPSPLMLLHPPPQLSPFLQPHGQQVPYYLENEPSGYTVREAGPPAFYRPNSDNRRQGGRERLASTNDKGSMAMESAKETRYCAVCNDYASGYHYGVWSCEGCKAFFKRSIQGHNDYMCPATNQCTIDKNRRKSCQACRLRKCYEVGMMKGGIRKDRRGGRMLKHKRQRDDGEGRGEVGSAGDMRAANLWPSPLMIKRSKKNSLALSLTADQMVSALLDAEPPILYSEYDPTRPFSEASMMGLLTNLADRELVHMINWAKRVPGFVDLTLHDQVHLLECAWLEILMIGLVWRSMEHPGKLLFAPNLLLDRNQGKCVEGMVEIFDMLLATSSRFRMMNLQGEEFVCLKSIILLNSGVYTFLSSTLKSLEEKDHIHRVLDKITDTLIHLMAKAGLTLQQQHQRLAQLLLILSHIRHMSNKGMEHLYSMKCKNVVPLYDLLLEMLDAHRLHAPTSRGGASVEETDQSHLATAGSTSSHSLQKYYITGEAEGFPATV
Procedure, shortened: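 Luminescence after ONE-Glo (30 min, room temperature) measured ERE-luciferase activity in VM7Luc4E2 cells treated 22 h with compound and 0.1 nM final 17beta-estradiol as stimulator.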

[3] = qHTS assay to identify small molecule phospholipidosis (PLD) inducers (AID 1259344; active means well fitted curve in the direction sought with a large enough effect; an effect the other way counts as inactive or inconclusive)
Procedure, shortened: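 Accumulated phospholipid, stained red by LipidTOX during 24 h compound treatment of HepG2 cells at 37 C, is quantified from images as pit number and intensity, normalised per cell using Hoechst-stained nuclei.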

[4] = qHTS assay to identify small molecule HDAC inhibitors (AID 1259364);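 further: wild-type HCT-116 cells with endogenous class I/II HDAC activity; top concentration of the series differs between compounds; nearly all actives have a fitted effect of over 45% in size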
Procedure, shortened: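 HCT-116 (wild type), 1,500 cells/well, overnight; compound 2 hr 37C 5% CO2; HDAC-Glo I/II reagent 30 min RT; luminescence readout.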

[5] = qHTS assay to identify small molecule HDAC inhibitors - cell viability counter screen (AID 1259365); further: series mostly up to about 92 µM; nearly all actives have a fitted effect of over 50% in size
Procedure, shortened: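 After overnight seeding at 1,500 cells per well, wild-type HCT-116 cultures took up compounds in DMSO for 2hr at 37 C. Viable cell content came from luminescence with CellTiter-Glo.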

[6] = qHTS assay to identify small molecule agonists of the sonic hedgehog signaling (Shh) pathway - cell viability counter screen (AID 1259366); further: nearly all actives have a fitted effect of over 50% in size; further: potency means the concentration at half of the fitted maximal effect
Procedure, shortened: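 Same-well cytotoxicity read. Gli1-Luc reporter 3T3 cells; compounds 24hr, 37C/5% CO2; CellTiter-Fluor fluorescence.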

[7] = qHTS assay to identify small molecule antagonists of the sonic hedgehog signaling (Shh) pathway - cell viability counter screen (AID 1259367); further: nearly all actives have a fitted effect of over 55% in size
Procedure, shortened: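 CellTiter-Fluor signal in conditioned medium-stimulated 3T3 Gli1-Luc cells, 23 hr compound exposure, 37C.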

[8] = qHTS assay to identify small molecule agonists of the sonic hedgehog signaling (Shh) pathway (AID 1259368; calls by dose curve;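 further: NIH/3T3-derived 3T3Gli1-Luc cells carrying a stable Gli1-driven firefly luciferase reporter; series mostly up to about 92 µM; nearly all actives have a fitted effect of over 15% in size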)
Procedure, shortened: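 Read-out: firefly luciferase luminescence from a Gli1 response element reporter stably integrated in NIH/3T3-derived 3T3Gli1-Luc cells, measured 30 min at room temperature after reagent addition. Compound exposure lasted 24 hr at 37 C, 5% CO2.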

[9] = qHTS assay to identify small molecule antagonists of the sonic hedgehog signaling (Shh) pathway (AID 1259369; calls by dose curve; further: nearly all actives have a fitted effect of over 45% in size; further: potency means the concentration at half of the fitted maximal effect)
Procedure, shortened: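 Luminescence readout: firefly Luc under Gli1 response element in 3T3Gli1-Luc cells (NIH/3T3 clone). Antagonist mode, stimulation by conditioned medium; compound exposure 24hr at 37 C, 5% CO2.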

[10] = qHTS assay to identify small molecule agonists of the androgen receptor (AR) signaling pathway in the presence of an antagonist - cell viability counter screen (AID 1259379); further: nearly all actives have a fitted effect of over 25% in size; further: potency means the concentration at half of the fitted maximal effect
Procedure, shortened: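 Viability counter screen: CellTiter-Fluor fluorescence, measured in the same wells as the luciferase read-out. MDA-kb2 cells, 3,000/well, with nilutamide at 3.0uM final and compounds at 15 concentrations, 16 hr at 37C, 0% CO2.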

[11] = qHTS assay to identify small molecule agonists of the estrogen receptor beta (ER-beta) signaling pathway - cell viability counter screen (AID 1259380); further: nearly all actives have a fitted effect of over 30% in size
Procedure, shortened: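 Luminescence read-out (CellTiter-Glo, 30 min, room temp) taken in the same wells as the beta-lactamase reporter assay; ER-beta-UAS-bla HEK293T cells exposed to DMSO-dissolved compounds for 16 hr at 37C in 2% charcoal-stripped FBS medium.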

[12] = target: Estrogen receptor (Homo sapiens) (UniProt P03372); assay: qHTS assay to identify small molecule agonists of the estrogen receptor alpha (ER-alpha) signaling pathway in the presence of an antagonist (AID 1259383; calls by dose curve; further: nearly all actives have a fitted effect of over 15% in size; further: potency means the concentration at half of the fitted maximal effect; on activation: top concentration of the series differs between compounds)
Procedure, shortened: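 Luciferase luminescence (ONE-Glo, 30min at room temperature) measured in VM7Luc4E2 cells after 22hr compound exposure at 15 concentrations, with 10.0nM ICI-182,780 final present; cells express endogenous ER-alpha and carry four EREs upstream of luciferase.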

[13] = qHTS assay to identify small molecule agonists or antagonists of the thyroid stimulating hormone receptor (TSHR) signaling pathway - wild type cell line counter screen (AID 1259384; calls by dose curve)
Procedure, shortened: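 Counter screen in untransfected Hek293: compounds (15-point titration, triplicate) plus phosphodiesterase inhibitor Ro20-1724 added after 18 h plating; 30 min RT. Intracellular cAMP via competitive d2/cryptate immunoassay, 1 h incubation.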

[14] = target: Thyrotropin receptor (Homo sapiens) (UniProt P16473); assay: qHTS assay to identify small molecule antagonists of the thyroid stimulating hormone receptor (TSHR) signaling pathway (AID 1259385; calls by dose curve; further: nearly all actives have a fitted effect of over 20% in size)
Sequence of Thyrotropin receptor (Homo sapiens) (P16473 whole entry, looked up): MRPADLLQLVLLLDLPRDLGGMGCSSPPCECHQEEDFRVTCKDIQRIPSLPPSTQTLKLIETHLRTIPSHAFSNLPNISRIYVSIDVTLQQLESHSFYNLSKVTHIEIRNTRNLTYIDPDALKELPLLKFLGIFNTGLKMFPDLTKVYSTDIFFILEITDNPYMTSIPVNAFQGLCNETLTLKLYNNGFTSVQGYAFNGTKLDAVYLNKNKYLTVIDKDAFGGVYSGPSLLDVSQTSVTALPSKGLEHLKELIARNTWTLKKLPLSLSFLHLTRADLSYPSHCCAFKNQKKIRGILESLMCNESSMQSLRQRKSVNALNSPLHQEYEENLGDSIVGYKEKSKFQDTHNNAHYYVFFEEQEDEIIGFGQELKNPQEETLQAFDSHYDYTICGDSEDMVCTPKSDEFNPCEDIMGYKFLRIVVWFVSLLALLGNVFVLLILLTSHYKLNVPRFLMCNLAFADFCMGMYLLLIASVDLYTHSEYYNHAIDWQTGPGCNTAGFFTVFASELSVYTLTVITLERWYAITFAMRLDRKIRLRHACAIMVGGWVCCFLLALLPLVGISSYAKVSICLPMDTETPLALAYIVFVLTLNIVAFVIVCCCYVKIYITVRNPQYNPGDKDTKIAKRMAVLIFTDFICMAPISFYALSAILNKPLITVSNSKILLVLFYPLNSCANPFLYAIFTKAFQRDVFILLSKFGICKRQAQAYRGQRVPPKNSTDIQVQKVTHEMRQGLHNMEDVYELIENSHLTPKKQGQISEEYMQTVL
Procedure, shortened: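 Antagonist mode: compound-treated TSHR-expressing HEK293 cells were stimulated with 1.5 ng/mL TSH (final) in presence of Ro20-1724 for 30 min at RT. HTRF cAMP detection after 1 h; each compound tested at 15 concentrations, triplicate.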

[15] = qHTS assay to identify small molecule agonists of the estrogen receptor alpha (ER-alpha) signaling pathway in the presence of an antagonist - cell viability counter screen (AID 1259386);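 further: cells exposed to compounds for 22 h at 37 °C before the viability read; nearly all actives have a fitted effect of over 30% in size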; further: potency means the concentration at half of the fitted maximal effect
Procedure, shortened: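 Read-out: CellTiter-Fluor fluorescence after 1hr reagent incubation, measured in the same wells as the luciferase readout. VM7Luc4E2 cells were exposed to 15 compound concentrations with 10.0nM ICI-182,780 for 22hr at 37C.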

[16] = target: Progesterone receptor (Homo sapiens) (UniProt P06401); assay: qHTS assay to identify small molecule agonists of the progesterone receptor (PR) signaling pathway (AID 1346784; calls by dose curve; further: nearly all actives have a fitted effect of over 30% in size)
Sequence of Progesterone receptor (Homo sapiens) (P06401 whole entry, looked up): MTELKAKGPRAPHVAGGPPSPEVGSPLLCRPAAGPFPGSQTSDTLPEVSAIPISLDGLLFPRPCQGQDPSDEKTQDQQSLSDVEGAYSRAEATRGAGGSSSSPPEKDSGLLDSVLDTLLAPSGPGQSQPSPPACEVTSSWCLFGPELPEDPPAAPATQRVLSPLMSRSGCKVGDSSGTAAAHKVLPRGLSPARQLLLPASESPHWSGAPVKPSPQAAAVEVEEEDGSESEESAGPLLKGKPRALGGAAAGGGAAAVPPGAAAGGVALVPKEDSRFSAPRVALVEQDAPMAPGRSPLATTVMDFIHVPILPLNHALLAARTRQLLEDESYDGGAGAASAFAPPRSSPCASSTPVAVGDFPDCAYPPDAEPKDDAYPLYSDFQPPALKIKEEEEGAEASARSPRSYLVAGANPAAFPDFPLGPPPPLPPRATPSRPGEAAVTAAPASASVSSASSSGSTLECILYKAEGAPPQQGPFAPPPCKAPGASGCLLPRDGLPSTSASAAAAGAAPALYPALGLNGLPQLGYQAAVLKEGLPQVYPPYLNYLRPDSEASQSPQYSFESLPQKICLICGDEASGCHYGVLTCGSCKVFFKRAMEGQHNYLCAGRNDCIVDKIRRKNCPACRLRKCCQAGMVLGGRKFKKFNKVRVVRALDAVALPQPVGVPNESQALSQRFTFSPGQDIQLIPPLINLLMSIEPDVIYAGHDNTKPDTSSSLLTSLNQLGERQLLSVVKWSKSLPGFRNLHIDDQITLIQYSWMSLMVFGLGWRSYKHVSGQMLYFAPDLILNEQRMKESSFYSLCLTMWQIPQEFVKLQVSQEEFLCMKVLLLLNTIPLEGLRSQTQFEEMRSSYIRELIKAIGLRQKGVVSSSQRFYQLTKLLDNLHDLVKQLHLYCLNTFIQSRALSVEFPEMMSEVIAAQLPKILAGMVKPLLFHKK
Procedure, shortened: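 Compounds were tested for PR agonism in HEK 293T cells bearing a beta-lactamase gene under UAS control. Treatment lasted 16 hr at 37C; signal came from fluorescence of a FRET substrate.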

[17] = qHTS assay to identify small molecule antagonists of the estrogen receptor beta (ER-beta) signaling pathway - cell viability counter screen (AID 1259382); further: nearly all actives have a fitted effect of over 55% in size; further: potency means the concentration at half of the fitted maximal effect
Procedure, shortened: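 Luminescent ATP read-out (CellTiter-Glo, 30 min, RT) taken in the same wells as the bla reporter assay. HEK293T ER-beta-UAS-bla cells in 2% charcoal-stripped FBS were exposed to compounds with 1nM E2 for 16 hr at 37C.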

[18] = target: Estrogen receptor beta (Homo sapiens) (UniProt Q92731); assay: qHTS assay to identify small molecule agonists of the estrogen receptor beta (ER-beta) signaling pathway (AID 1259377; active means well fitted activation curve with a large enough effect in the signal ratio in the repeat runs, not every such curve was filed as active; the % refers to the signal ratio)
Sequence of Estrogen receptor beta (Homo sapiens) (Q92731 whole entry, looked up): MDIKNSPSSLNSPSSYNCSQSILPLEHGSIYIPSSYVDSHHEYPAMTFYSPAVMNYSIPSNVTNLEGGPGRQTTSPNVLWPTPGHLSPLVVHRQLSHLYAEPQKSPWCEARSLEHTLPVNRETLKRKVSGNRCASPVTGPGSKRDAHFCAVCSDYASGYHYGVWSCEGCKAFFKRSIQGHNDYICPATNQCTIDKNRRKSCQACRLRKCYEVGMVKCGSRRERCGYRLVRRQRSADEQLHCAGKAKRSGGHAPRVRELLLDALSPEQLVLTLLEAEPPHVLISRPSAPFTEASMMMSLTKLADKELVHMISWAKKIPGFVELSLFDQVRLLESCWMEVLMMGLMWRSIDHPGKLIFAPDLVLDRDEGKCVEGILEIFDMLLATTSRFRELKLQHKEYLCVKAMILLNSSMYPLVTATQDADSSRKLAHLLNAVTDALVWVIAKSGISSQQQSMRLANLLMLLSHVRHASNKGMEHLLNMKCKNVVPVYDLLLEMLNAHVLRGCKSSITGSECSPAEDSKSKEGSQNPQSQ
Procedure, shortened: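 Read-out: beta-lactamase FRET fluorescence. Cell line: ER-beta-UAS-bla HEK293T in 2% charcoal-stripped FBS. Exposure: 16 hr at 37C. Substrate step: 2 h at room temperature.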

[19] = target: Estrogen receptor beta (Homo sapiens) (UniProt Q92731); assay: qHTS assay to identify small molecule antagonists of the estrogen receptor beta (ER-beta) signaling pathway (AID 1259378; active means well fitted inhibition curve with a large enough effect in the signal ratio in the repeat runs, not every such curve was filed as active; the % refers to the signal ratio; further: potency means the concentration at half of the fitted maximal effect)
Procedure, shortened: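 Antagonist mode: compounds added to beta-lactamase reporter HEK293T ER-beta-UAS cells stimulated with E2 (1nM final), 16 hr at 37C. LiveBLAzer B/G FRET substrate, 2 hours room temperature, fluorescence read-out.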

[20] = target: Androgen receptor (Homo sapiens) (UniProt P10275); assay: qHTS assay to identify small molecule agonists of the androgen receptor (AR) signaling pathway in the presence of an antagonist (AID 1259381; calls by dose curve; further: nearly all actives have a fitted effect of over 15% in size)
Sequence of Androgen receptor (Homo sapiens) (P10275 whole entry, looked up): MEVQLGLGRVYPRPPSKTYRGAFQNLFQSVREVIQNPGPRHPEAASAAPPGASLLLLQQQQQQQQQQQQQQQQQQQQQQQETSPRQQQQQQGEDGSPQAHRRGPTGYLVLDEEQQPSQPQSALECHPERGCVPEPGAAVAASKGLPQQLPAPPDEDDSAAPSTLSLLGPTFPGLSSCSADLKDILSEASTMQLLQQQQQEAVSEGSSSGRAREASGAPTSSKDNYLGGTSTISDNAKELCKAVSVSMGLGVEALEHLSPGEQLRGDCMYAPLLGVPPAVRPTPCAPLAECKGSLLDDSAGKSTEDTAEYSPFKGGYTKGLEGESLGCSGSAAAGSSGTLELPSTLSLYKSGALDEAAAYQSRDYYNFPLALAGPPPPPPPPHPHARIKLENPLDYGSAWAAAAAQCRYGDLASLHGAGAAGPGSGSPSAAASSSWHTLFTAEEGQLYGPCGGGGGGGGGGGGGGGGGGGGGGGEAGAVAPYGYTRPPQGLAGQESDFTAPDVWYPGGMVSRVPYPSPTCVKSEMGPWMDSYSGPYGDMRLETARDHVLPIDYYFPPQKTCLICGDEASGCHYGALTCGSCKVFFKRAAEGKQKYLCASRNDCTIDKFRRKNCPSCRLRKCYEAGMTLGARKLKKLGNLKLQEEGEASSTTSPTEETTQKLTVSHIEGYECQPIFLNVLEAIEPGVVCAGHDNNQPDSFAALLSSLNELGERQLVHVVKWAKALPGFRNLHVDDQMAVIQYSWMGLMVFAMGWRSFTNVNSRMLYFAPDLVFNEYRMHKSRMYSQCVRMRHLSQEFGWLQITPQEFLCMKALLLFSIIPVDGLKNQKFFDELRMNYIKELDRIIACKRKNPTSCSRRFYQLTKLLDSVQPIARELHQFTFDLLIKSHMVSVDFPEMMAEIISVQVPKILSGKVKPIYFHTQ
Procedure, shortened: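 Luciferase read-out (ONE-Glo, 30min room temperature) in MDA-kb2 MMTV-reporter cells; agonist mode run in presence of AR antagonist nilutamide, 3.0uM final. Compounds tested as 15-point series, 16hr exposure at 37C, 0% CO2.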

SMILES | Potency [1] | Potency [2] | outcome [3] | Potency [4] | Potency [5] | Potency [6] | Potency [7] | Potency [8] | Potency [9] | Potency [10] | Potency [11] | Potency [12] | outcome [13] | Potency [14] | Potency [15] | Potency [16] | Potency [17] | Potency [18] | Potency [19] | Potency [20]
Cc1cccc(C)c1NC1=NCCCS1 | inactive | inactive | inactive | inactive | inactive | inactive | inactive | inactive | inactive | inactive | inactive | inactive | inactive | inactive | inactive | inactive |  |  |  | 
C#C[C@]1(O)CC[C@H]2[C@@H]3CCC4=CC(=O)CCC4=C3C=C[C@@]21CC | inactive | 13.3 µM (active) | inactive | inactive | inactive |  | inactive | inactive |  | inactive |  | 1.06 µM (active) | inactive | inactive | inactive |  | inactive |  |  | 
CC(Cc1ccccc1)NCc1ccccc1Cl (stereo unspecified) | inactive | inactive | inactive | inactive | inactive | inactive | inactive | inactive | inactive | inactive |  | inactive | inactive | inactive | inactive | inactive | inactive |  |  | 
CCCCC(CC)COC(=O)c1c(Br)c(Br)c(Br)c(Br)c1C(=O)OCC(CC)CCCC (stereo unspecified) | inactive | inactive |  | inactive | inactive | inactive | inactive | inactive | inactive | inactive | inactive | inactive | inactive | inactive | inactive |  | inactive | inactive | inactive | 
CN1C[C@H](C(=O)N[C@]2(C)O[C@@]3(O)[C@@H]4CCCN4C(=O)[C@H](Cc4ccccc4)N3C2=O)C=C2c3cccc4[nH]cc(c34)C[C@H]21 | inactive | 27.4 µM (active) and inactive | inactive | inactive | inactive |  |  | inactive | 3.87 µM (active) |  |  | inactive | inactive | inactive | 24.4 µM (active) and 20.2 µM (active) | inactive | 54.7 µM (active) | inactive | 27.4 µM (active) | 
C=CCN1C[C@H](C)N([C@H](c2ccc(C(=O)N(CC)CC)cc2)c2cccc(OC)c2)C[C@H]1C | inactive | inactive | inactive | inactive | inactive | inactive |  | inactive | inactive | inactive | inactive | inactive | inactive | inactive | inactive | inactive |  | inactive | inactive | 
CC(O)CN1CCN(CC(=O)[O-])CCN(CC(=O)[O-])CCN(CC(=O)[O-])CC1.[Gd+3] (stereo unspecified) | inactive | inactive | inactive | inactive | inactive |  | inactive | inactive | inactive | inactive |  | inactive | inactive | inactive | inactive |  | inactive | inactive | inactive | 
CCC1(CC)C(=O)NC(=O)NC1=O | inactive | inactive | inactive | inactive | inactive | inactive | inactive | inactive | inactive | inactive | inactive | inactive |  |  | inactive |  | inactive | inactive | inactive | 
c1ccc2sc(SNC3CCCCC3)nc2c1 | inactive | inactive | inactive | inactive |  | inactive | inactive | inactive | 61.1 µM (active) | inactive |  | inactive | inactive | inactive | inactive | inactive | inactive | inactive |  | 
CC(C)C1(C)N=C(c2ncccc2C(=O)O)NC1=O (stereo unspecified) | inactive | inactive |  | inactive | inactive | inactive |  | inactive | inactive | inactive | inactive | inactive | inactive | inactive | inactive | inactive | inactive |  |  | 
O=C(Cl)OCCOCCOC(=O)Cl | inactive | inactive |  | inactive | inactive | inactive | inactive | inactive | inactive | inactive | inactive | inactive | inactive | inactive | inactive | inactive | inactive |  |  | inactive
NC(=O)CF | inactive | inactive |  | inactive | inactive | inactive |  | inactive | inactive | inactive | inactive | inactive | inactive | inactive | inactive | inactive | inactive |  |  | 
CCc1ccccc1N | inactive | inactive |  | inactive | inactive | inactive |  | inactive | inactive | inactive | inactive | inactive | inactive | inactive | inactive | inactive |  |  |  | 
CN(C)c1ccc(N=O)cc1 | 48.7 µM (active) and 48.6 µM (active) | 43.4 µM (active) and inactive |  | inactive | inactive | 21.8 µM (active) and 21.7 µM (active) |  | inactive | 15.4 µM (active) | 43.4 µM (active) and 43.3 µM (active) |  | inactive |  |  | 68.8 µM (active) and 61.1 µM (active) |  |  | inactive |  | 
CCC(C)Cl (stereo unspecified) | inactive | inactive |  | inactive | inactive | inactive | inactive | inactive | inactive | inactive | inactive | inactive | inactive | inactive | inactive |  |  | inactive | inactive | 
CCOc1cccc(C2(N3CCN(c4ccccc4)CC3)CCC(C)CC2)c1 (stereo unspecified) | inactive | inactive |  | inactive | inactive | inactive | inactive | inactive | inactive | inactive | inactive | inactive | inactive | inactive | inactive | inactive | inactive |  |  | 
